A number with no mark means an inactive call.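 The calls were made as follows: active = MAPPIT score above the 99th percentile of random reference set scores in the same batch; inactive = at or below it.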
Tests used:
Test in all cases: MAPPIT interaction score (arbitrary units); higher = stronger binary interaction signal, active = hit call of the paper
Baldspot = settings: MAPPIT configuration: N-C; pair source set: screen_4
Description: (§1)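 MAPPIT in HEK293T cells: Drosophila bait and prey ORFs (from the FlyBi ORF collection) were co-transfected in quadruplicate, with two wells stimulated by erythropoietin. Interaction-dependent JAK-STAT activation was read out with a STAT-responsive firefly luciferase reporter. Positive calls use the 99th percentile of random reference set (RRS) scores within each batch […]. Batches Dvs01 and Dvs02 used the N-N configuration and Dvs04 the N-C configuration. Pairs come from FlyBi screens, CuraGen, DPiM, Finley Y2H, Lit-BM-16, Lit-BS-16 and RRS.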

EMC5 = settings: MAPPIT configuration: N-C; pair source set: screen_3
Description: as §1

Ude = settings: MAPPIT configuration: N-C; pair source set: screen_3
Description: as §1

Bfc = settings: MAPPIT configuration: N-C; pair source set: screen_4
Description: as §1

CG17376 = settings: MAPPIT configuration: N-N; pair source set: screen_1
Description: as §1

CG42565 = settings: MAPPIT configuration: N-C; pair source set: screen_4
Description: as §1

CG42688 = settings: MAPPIT configuration: N-C; pair source set: screen_4
Description: as §1

aspr = settings: MAPPIT configuration: N-N; pair source set: Curagen_low_conf
Description: as §1

fok = settings: MAPPIT configuration: N-C; pair source set: screen_3
Description: as §1

Ass = settings: MAPPIT configuration: N-N; pair source set: Curagen_high_conf
Description: as §1

Arv1 = settings: MAPPIT configuration: N-C; pair source set: RRS
Description: as §1

BicD = settings: MAPPIT configuration: N-C; pair source set: Lit-BM-16
Description: as §1
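Also: HEK293T cells with Epo stimulation, STAT-responsive firefly luciferase reporter, fold induction versus unstimulated cells divided by the larger fold induction of two negative controls lacking either bait or prey.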

B1: oxt (protein)
chain: MEQSVSARWLKRYRAFFLILLLIVAIQLFLAYKSLDIVGGGSGSGFDAAEAPASPPPPHAQARVQPPARTKLTAQQLGFQPECDILAREAISALQRAKTKDCREHIAQIACAIQAGRFYAPQLRSSCPAGNHTANVSLGCFKDEKDRRLLAGYYSSSKTSNSPAKCVELCLQSGYPYAGVQYGRECFCGYDPPPKASKLPDSSCNTKCLGNAKEICGGFYAMNIYETGIAKFTAQLAATTPSEETKRVRIAFLLTLNGRALRQVHRLLKALYAPEHVYYIHVDERQDYLYRKLLELESKFPNIRLARKRFSTIWGGASLLTMLLQCMEDLLQSNWHWDFVINLSESDFPVKTLDKLVDFLSANPGRNFVKGHGRETQKFIQKQGLDKTFVECDTHMWRIGDRKLPAGIQVDGGSDWVALSRPFVGYVTHPREDDELLQALLKLFRHTLLPAESFFHTVLRNTKHCTSYVDNNLHVTNWKRKQGCKCQYKHVVDWCGCSPNDFKPEDWPRLQATEQKSLFFARKFEPVINQAVLLQLEEWLYGPYTSEYANLHGYWQSLYHHEDVHGSGDDLARSIGDSVMRLSARQAKLYPLELIELTHYLHRDQYKGFLVRYRARGSTGKPLHLETRVRPTQQGKLARNARFSKRLRNFEVSTDFDQKEQIARNFGKLLGPQSDLLLSYTLQANADSGAASHSYNLTLLWIDPLGRLQDFNELHVEDSTSDVINHSKTLLKHPITPGIWTAKLIGRNSIYAQLKFLIAPLAYYKGYPLAKSSDAEALNAGLTVALPEDFEMPVEWQQHLQTDDEQFTMREESLAKGKMLGQELHSWIDGLVGQFFQLRESCVVEADSEVSLPLCSDAPWSSLAPDPKSDVDALLK
Baldspot
  MAPPIT interaction score: 0.0528
EMC5
  MAPPIT interaction score: -0.000675
Ude
  MAPPIT interaction score: 0.189

B2: disco (protein)
chain: MEHIMNPFMSPAYLLGHGPHSHQHVHSHLPSHPQPNAASPASSPGGSSGSGSGSAAGSGTGSGSSLKPRRWGSPPINLAGQFINPATGKKRVQCSICFKTFCDKGALKIHFSAVHLREMHKCTVEGCNMVFSSRRSRNRHSANPNPKLHSPHIRRKISPHDGRTAQQFPVFSPGTAAAAAAVAGRLPVAFPGLLPPPPPHHGHHPYVMFGGQAGLHGLGLLSTGCQDPDSGSVDNEQDADPEDDNDFVYVDMQANSSSPAASSEDQEEHERDNEQDEEMHCSLSLASSSSIAADEERAADQPLDFSLHKRRKSEQDREQEQEQEQEREREAEKEQEQDVESDKEHEPEQEHELEREKRSPSDAFSMDQLLGKRKRHDSTASSSACSTAAASSASSSSASASANPPQTSIKMDLDPDSDSAYMTSRRQMLPLPVLDLEEHHHLRLLQTQMFAAAAAAAATSQAPPTAFLPAGSPVDLAKDSPPMWSLLSEMYRSMLLKTQHQQYNHHHQLQQQHQQEQHHHLTLSHHHQEQHHHLGHHHMGHHHHHHHQHHQQQPQQQSPAATNAPISV
Bfc
  MAPPIT interaction score: 1.54
CG17376
  MAPPIT interaction score: 0.354
CG42565
  MAPPIT interaction score: 2.57
CG42688
  MAPPIT interaction score: 2.18
aspr
  MAPPIT interaction score: -0.256
fok
  MAPPIT interaction score: 0.776

B3: Git (protein)
chain: MCFASSIIEAHRKLFIAPPDLDHSDPATPTISTRSKMPRGKSRLQTEVCGDCGAGDPSWASINRGILLCADCCSVHRSLGRHISIVKSLRQGNWEPSVLNFVNSLNAHGANSVWEHHLLDGSTNSTGGKHVPRWRKPTPKDALHPTKSDFIKAKHVNLTFVLKPSLQDDDDGNGSAGCLEQELSRQLHASVRTSNLETSLRFLVQGADPNYYHEDKLSTPLHMAAKFGQASQIEMLLIYGADVNALDGNGMTPLELARANNHNTIAERLLDAMYDVTDRIITFLGGKKPDHASGRHMIIPDANGADISEQLKIARGKLQLVPNKMFEELVMDLYDEVDRRECEAIWSTSTLNADHATVPFLPANPFLSATRNQGRQKLARFNRAEFTGLLTDVLVDAMRRQNMANLRPMDAPVAGHQSLQSLPYANNSMLLGSFEQGGHDPNLSDDEPIYDPVASDDDYAPVPPMAQQAIVHTPPRSANSHNEMETLRKQLNDYKSEINQLKNVVQMLSSENTQLKSKFSSASNNSVYDEPLRIDLSLSSPDTEHEPLSLPEGGTANGESGSSNDSSNQSTIKRPASMYERRLVPNVAKGNTDIRNTTSMYQMAGDGKPFGEEVKVRSDLVTRRLKELIRAMQPVPEDQKQSIAPHGELIRSAVTDLIALYANLPPNASDPSRETLKLLTRQNILIQHECENLQKAIEADDKQAIQKNTLEVRDCAFHIASAIKTLVLQFY
Ass
  MAPPIT interaction score: -0.0648

B4: Drak (protein)
chain: MFTEKGIFPIGDGLLDVDADRLKGLLVSCPDINEIYEVEQTPFARGKFAAVRRAIHKNTGSHFAAKFLKRRRRAQSSDKEIKHEIAVLMLCEGEDNIVNLNAVHETRSDTALLLELATGGELQTILDNEECLTEAQARHCMREVLKALKFLHDRSIAHLDLKPQNILLAGERIEDGLKLCDFGISRVVCEGINVREMAGTPDYVAPEVLQYEPLSLLTDIWSVGVLTYVLLSGFSPFGGDTKQETFLNISQCALTFPDNLFGGVSPVAIDFIRRALRIKPNDRMNATGCLDHIWLKDDCSLDRQIYLQPQSDAEEEEEEDVDDDVEDEEEEEQVEEEEEETQNVEEPTTEAPQQQQQPVQQHQLAKSGQIHSKPTHNGHHRANSGGSISKIPIATSKLQSTPSSETTTAIHTLTSNSNGHVHKPTQIVTPTRRASDSDKENTYTATFVKKPVATIQLGSSNGIEDATVVATLTLFPDAPTTPKVIRKTPTGESNGSATSVKALVKKFQLEDSSGSAVARRSGGAVTSSSGLHSPTTTSVRLNSIRRASEPLTTVYKKQTSQNGCSSTSNPSSSPGSSPTTSGSTATLLIHSQRLGNSTAPASHCVAVPATATATSSASSSNSSSGKSTSAAHHLHHHHMHHHHHHHHHHVVIAAKNAAAVAATNNLSLDQGIIC
Arv1
  MAPPIT interaction score: 2.34

B5: BicD (protein)
chain: MSSASNNGPSADQSVQDLQMEVERLTRELDQVSSASAQSAQYGLSLLEEKSALQQKCEELETLYDNTRHELDITQEALTKFQTSQKVTNKTGIEQEDALLNESAARETSLNLQIFDLENELKQLRHELERVRNERDRMLQENSDFGRDKSDSEADRLRLKSELKDLKFRETRMLSEYSELEEENISLQKQVSSLRSSQVEFEGAKHEIRRLTEEVELLNQQVDELANLKKIAEKQMEEALETLQGEREAKYALKKELDGHLNRESMYHISNLAYSIRSNMEDNASNNSDGEEENLALKRLEADLSTELKSPDGTKCDLFSEIHLNELKKLEKQLESMESEKTHLTANLREAQTSLDKSQNELQNFMSRLALLAAHVDALVQLKKQIDVKEQGKEGGQKKDELEQQLRALISQYANWFTLSAKEIDGLKTDIAELQKGLNYTDATTTLRNEVTNLKNKLLATEQKSLDLQSDVQTLTHISQNAGQSLGSARSTLVALSDDLAQLYHLVCTVNGETPTRVLLDHKTDDMSFENDSLTAIQSQFKSDVFIAKPQIVEDLQGLADSVEIKKYVDTVSDQIKYLKTAVEHTIDMNKHKIRSEGGDALEKVNTEEMEELQEQIVKLKSLLSVKREQIGTLRNVLKSNKQTAEVALTNLKSKYENEKIIVSDTMSKLRNELRLLKEDAATFSSLRAMFAARCEEYVTQVDDLNRQLEAAEEEKKTLNQLLRLAVQQKLALTQRLEEMEMDREMRHVRRPMPAQRGTSGKSSFSTRPSSRNPASSNANPF
BicD
  MAPPIT interaction score: -0.381
